The nature of test [1]: qHTS assay to test for compound auto fluorescence at 535 nm (green) in HEK293 cells (AID 720680). A general note: qHTS replaces the single test concentration by a dilution series.
A short description of test [2]: qHTS assay to test for compound auto fluorescence at 460 nm (blue) in HEK293 cell free culture (AID 720681). In outline:
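Test compounds were pinned into cell-free culture medium (DMEM with 10% FBS) and fluorescence was read directly at Ex/Em 405/460 nm. Signals were expressed as fluorescence equivalents of triamterene, with DMSO vehicle as control.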

The nature of test [3]: qHTS assay to test for compound auto fluorescence at 535 nm (green) in HEK293 cell free culture (AID 720682). In outline:
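Fluorescein serves as the green reference fluorophore; each compound's intrinsic emission at 535 nm (excitation 485 nm) is reported as an equivalent amount of that dye, measured in serum-containing DMEM without cells.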

Test [4] in a line: qHTS assay to test for compound auto fluorescence at 590 nm (red) in HEK293 cell free culture (AID 720683). In outline: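 Tox21 10K library compounds were pinned into cell-free DMEM with 10% FBS and fluorescence was read at excitation 540 nm. Activity is expressed as Rose Bengal sodium equivalency.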
Test [5] is described as follows: qHTS assay to test for compound auto fluorescence at 590 nm (red) in HepG2 cell free culture (AID 720684). In outline: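 Ex 540 / Em 590 nm read of compound in cell-free MEM (10% FBS). Rose Bengal sodium reference.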
The nature of test [6]: qHTS assay to test for compound auto fluorescence at 460 nm (blue) in HepG2 cell free culture (AID 720685). In outline:
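Cell-free plates of MEM plus 10% FBS received 23 nL compound or DMSO vehicle; blue-channel (405/460 nm) intensity scored against triamterene as reference fluorophore.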

Test [7] can be described thus: qHTS assay to test for compound auto fluorescence at 535 nm (green) in HepG2 cell free culture (AID 720686).
Test [8] can be described thus: qHTS assay to test for compound auto fluorescence at 460 nm (blue) in HepG2 cells (AID 720687). In outline: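 Cells (2,000/well in MEM with 10% FBS) attached overnight at 37 C, then were exposed to compound or DMSO for 1 hr at 37 C, 5% CO2. Fluorescence read at Ex/Em 405/460 nm, expressed as triamterene-equivalent signal.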
Test [9] can be described thus: qHTS assay to identify small molecule antagonists of the glucocorticoid receptor (GR) signaling pathway - cell viability counter screen (AID 720693). Also: nearly all actives have a fitted effect of over 55% in size. Also: potency is read from the fitted curve at half-maximal effect.
Test [10] can be described thus: qHTS assay for identifying genotoxic compounds that show differential cytotoxicity against isogenic chicken DT40 cell lines with known DNA damage response pathways - wild type cell line (AID 743012). Also: nearly all actives have a fitted effect of over 60% in size. Also: potency is read from the fitted curve at half-maximal effect. In outline: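 CellTiter-Glo luminescence readout of viability in wild type DT40 cells after 40 h compound exposure at 37 C/5% CO2; 300 cells/well; reagent incubated 30 min at room temperature before reading.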

Test [11] in a line: qHTS assay for identifying genotoxic compounds that show differential cytotoxicity against isogenic chicken DT40 cell lines with known DNA damage response pathways - Rev3 mutant cell line (AID 743014). Also: nearly all actives have a fitted effect of over 55% in size. Also: potency is read from the fitted curve at half-maximal effect.
A short description of test [12]: qHTS assay for identifying genotoxic compounds that show differential cytotoxicity against isogenic chicken DT40 cell lines with known DNA damage response pathways - Rad54/Ku70 mutant cell line (AID 743015). Also: nearly all actives have a fitted effect of over 60% in size. Also: potency is read from the fitted curve at half-maximal effect.
The nature of test [13]: qHTS assay to identify small molecule antagonists of the androgen receptor (AR) signaling pathway - cell viability counter screen (AID 743033; also: nearly all actives have a fitted effect of over 45% in size; also: potency is read from the fitted curve at half-maximal effect).
Test [14] can be described thus: qHTS assay to identify small molecule antagonists of the androgen receptor (AR) signaling pathway using the MDA cell line - cell viability counter screen (AID 743041; also: nearly all actives have a fitted effect of over 45% in size). In outline:
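In this qHTS counter assay, fluorescence intensity after CellTiter-Fluor addition indicated viability of MDA-kb2 AR-luc cells given compounds and R1881 for 16 h at 37C.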

The target of test [15] is Glucocorticoid receptor (Homo sapiens) (UniProt P04150). As to the kind of experiment: qHTS assay to identify small molecule agonists of the glucocorticoid receptor (GR) signaling pathway (AID 720691; active = well fitted activation curve with a large enough effect in the signal ratio in the repeat runs, not every such curve was filed as active; the % refers to the signal ratio). In outline:
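HeLa GR-bla reporter line; cells pre-incubated 4 h, compound in DMSO 18 h at 37 C; LiveBLAzer B/G FRET substrate 2 h RT; fluorescence intensity read-out.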

Test [16] has the same target. Nature of the test: qHTS assay to identify small molecule antagonists of the glucocorticoid receptor (GR) signaling pathway (AID 720692; active = well fitted inhibition curve with a large enough effect in the signal ratio in the repeat runs, not every such curve was filed as active; the % refers to the signal ratio). In outline: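 Read-out: beta-lactamase FRET substrate fluorescence, 2 h at room temperature, in HeLa cells stably carrying a GRE-driven bla reporter. Compounds were co-incubated with 5 nM dexamethasone agonist (final) for 18 h at 37 C.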

The target in test [17] is Androgen receptor (Homo sapiens) (UniProt P10275). As to the kind of experiment: qHTS assay to identify small molecule antagonists of the androgen receptor (AR) signaling pathway (AID 743035; active = well fitted inhibition curve with a large enough effect in the signal ratio in the repeat runs, not every such curve was filed as active; the % refers to the signal ratio). In outline: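 AR-bla HEK293 reporter cells; 4 h settle at 37C/5% CO2; compound + R1881 agonist, 16 h at 37C; LiveBLAzer B/G FRET substrate 2 h RT; fluorescence intensity read. qHTS format.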
Sequence of Androgen receptor (Homo sapiens) (P10275 whole entry, looked up): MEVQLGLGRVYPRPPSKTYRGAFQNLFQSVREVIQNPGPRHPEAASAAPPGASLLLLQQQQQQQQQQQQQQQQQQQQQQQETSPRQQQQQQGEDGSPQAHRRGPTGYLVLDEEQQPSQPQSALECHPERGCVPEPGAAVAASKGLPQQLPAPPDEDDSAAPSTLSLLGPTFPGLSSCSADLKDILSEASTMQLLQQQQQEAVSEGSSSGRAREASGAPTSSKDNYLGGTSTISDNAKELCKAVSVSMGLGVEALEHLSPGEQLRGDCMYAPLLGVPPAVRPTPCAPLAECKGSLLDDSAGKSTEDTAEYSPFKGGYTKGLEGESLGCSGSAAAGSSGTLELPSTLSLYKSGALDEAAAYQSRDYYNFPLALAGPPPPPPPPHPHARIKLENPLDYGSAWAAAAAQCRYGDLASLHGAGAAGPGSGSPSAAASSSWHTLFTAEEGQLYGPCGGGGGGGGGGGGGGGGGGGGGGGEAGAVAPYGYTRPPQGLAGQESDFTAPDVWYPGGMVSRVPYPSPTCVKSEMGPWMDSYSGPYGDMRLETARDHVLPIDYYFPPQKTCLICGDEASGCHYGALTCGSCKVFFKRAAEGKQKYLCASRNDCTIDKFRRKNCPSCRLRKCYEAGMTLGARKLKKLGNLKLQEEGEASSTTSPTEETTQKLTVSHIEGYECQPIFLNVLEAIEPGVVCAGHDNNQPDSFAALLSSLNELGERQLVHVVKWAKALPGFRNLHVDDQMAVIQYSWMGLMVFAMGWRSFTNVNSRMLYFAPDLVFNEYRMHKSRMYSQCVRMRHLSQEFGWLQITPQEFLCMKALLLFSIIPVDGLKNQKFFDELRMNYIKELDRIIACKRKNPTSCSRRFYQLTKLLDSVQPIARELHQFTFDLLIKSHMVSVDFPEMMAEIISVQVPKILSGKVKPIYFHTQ

Test [18] shares this target. Nature of the test: qHTS assay to identify small molecule agonists of the androgen receptor (AR) signaling pathway (AID 743036; active = well fitted activation curve with a large enough effect in the signal ratio in the repeat runs, with a control signal flat, not every such curve was filed as active; the % refers to the signal ratio). In outline: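 Fluorescence from a beta-lactamase FRET substrate served as read-out in AR-UAS-bla GripTite HEK293 cells. Cells were treated with DMSO-dissolved compounds for 16 h at 37C, then with LiveBLAzer B/G substrate for 2 h at room temperature.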

Test [19] shares this target. As to the kind of experiment: qHTS assay to identify small molecule agonists of the androgen receptor (AR) signaling pathway using the MDA cell line (AID 743040; also: nearly all actives have a fitted effect of over 20% in size). In outline: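 Cell-based luciferase reporter: MDA-kb2, MMTV promoter (AR + GR response elements). 16 h compound exposure at 37C; ONE-Glo, 30 min RT, luminescence.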
The target is the same in test [20]. Nature of the test: qHTS assay to identify small molecule antagonists of the androgen receptor (AR) signaling pathway using the MDA cell line (AID 743042; also: nearly all actives have a fitted effect of over 55% in size). In outline:
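MDA-kb2 cells (human breast carcinoma, stably carrying an MMTV-luciferase reporter responsive to AR and GR) were plated at 3,000 cells/well and preincubated 5 hr at 37C, then given compound plus R1881 agonist for 16 h. ONE-Glo luminescence was read.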

Several values for one entry are separate records, joined by “and”; a condition that tells them apart may be missing. Equal values may be shown once. Results filed as inconclusive are left out. Some compounds were tested as several samples or in several runs, with calls that do not always agree. Activity calls are given as the source filed them. Unless noted, calls follow the shape of the dose curve; as a rule, active = well fitted curve in the direction sought with a large enough effect in the repeat runs; inconclusive = weak or mixed curves; inactive = no such curve, though single readings can be large; an effect the other way counts as inactive or inconclusive.

Sequence of Glucocorticoid receptor (Homo sapiens) (P04150 whole entry, looked up): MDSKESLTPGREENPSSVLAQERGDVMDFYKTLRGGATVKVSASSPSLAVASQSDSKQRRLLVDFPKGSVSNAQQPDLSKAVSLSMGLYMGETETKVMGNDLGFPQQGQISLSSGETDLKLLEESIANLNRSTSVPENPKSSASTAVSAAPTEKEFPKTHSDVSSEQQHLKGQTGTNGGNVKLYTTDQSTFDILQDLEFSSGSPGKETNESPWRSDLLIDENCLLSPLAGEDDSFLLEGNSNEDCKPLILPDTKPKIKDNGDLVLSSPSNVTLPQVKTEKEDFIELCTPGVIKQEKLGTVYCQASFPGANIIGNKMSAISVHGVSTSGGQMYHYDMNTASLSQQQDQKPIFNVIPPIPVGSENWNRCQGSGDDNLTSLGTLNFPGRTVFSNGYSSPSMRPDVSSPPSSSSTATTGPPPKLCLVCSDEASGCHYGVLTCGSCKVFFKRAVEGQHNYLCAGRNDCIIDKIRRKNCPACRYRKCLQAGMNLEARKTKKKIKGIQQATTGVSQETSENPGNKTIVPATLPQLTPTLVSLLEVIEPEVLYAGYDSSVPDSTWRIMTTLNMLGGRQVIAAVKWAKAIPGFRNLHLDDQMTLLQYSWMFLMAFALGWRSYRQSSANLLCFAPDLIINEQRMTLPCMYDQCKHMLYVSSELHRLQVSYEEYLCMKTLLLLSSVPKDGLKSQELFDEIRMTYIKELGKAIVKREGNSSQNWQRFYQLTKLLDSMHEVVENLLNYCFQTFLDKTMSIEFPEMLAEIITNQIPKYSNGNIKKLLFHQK

For `CCOCCC(=O)OCC`, the molecule was classed as inactive in test [1], in [3], in [4], in test [5] and in [7]. In addition, the Potency entry in test [2], in [6], in test [8], in test [9], in test [10] and in [11] was “inactive” each time. Moreover, the Potency entry in [12], in [13] and in [14] was “inactive” each time.
For `CCCC(=O)OC(=O)CCC`, the molecule was called inactive in [1], in test [3], in [4], in test [5] and in test [7]. Besides, the Potency result in test [2], in [6], in [8], in test [9], in test [10] and in test [11] was “inactive” throughout. Also, the Potency result in [12], in test [13] and in test [14] was “inactive” each time.
As to `CCN(CC)c1ccc(C(=C2C=CC(=[N+](CC)CC)C=C2)c2ccc(S(=O)(=O)O)cc2S(=O)(=O)[O-])cc1`, the outcome in [1], in test [3], in [5], in [7] and in test [18] was inactive. The Potency result in [2], in test [6], in [8], in [15], in [16] and in [11] was “inactive” in each case. Moreover, the Potency result in test [12], in test [17], in test [19], in test [14] and in test [20] was “inactive” each time. Also, the Potency was 21.9 µM (active) in test [9], 24.3 µM (active) in [10] and 21.9 µM (active) in [13].
As to `CCCCC(CC)COS(=O)(=O)O` (stereo not given), the outcome in test [1], in [3], in test [4], in test [5] and in test [7] was inactive. The Potency entry in test [2], in test [6], in test [8], in [9], in test [10] and in test [11] was “inactive” in each case. Moreover, the Potency result in test [13] and in [14] was “inactive” throughout.
Take `O=C(O)c1cc(Cl)cc(Cl)c1O`: the outcome in test [1], in test [3], in test [4], in test [5], in [7] and in test [18] was inactive. Moreover, the Potency result in test [2], in test [6], in test [8], in [9], in test [12] and in [13] was “inactive” in each case. In addition, the Potency entry in test [19], in test [14] and in test [20] was “inactive” in each case.
Turning to `O=C(O)CO`, the outcome in test [1], in [3], in test [4], in [5] and in test [7] was inactive. The Potency entry in test [2], in test [6], in [8], in test [9], in [10] and in test [11] was “inactive” in each case. Moreover, the Potency result in [12], in test [13] and in [14] was “inactive” in each case.
`O=C(O)CCS`: the call in [1], in [3], in [4], in test [5] and in test [7] was inactive. The Potency entry in test [2], in [6], in test [8], in [9], in [10] and in test [11] was “inactive” in each case. Further, the Potency entry in test [12] and in test [13] was “inactive” each time.
Turning to `C[C@@H]1C[C@H]2[C@@H]3CCC4=CC(=O)C=C[C@]4(C)[C@@]3(F)[C@@H](O)C[C@]2(C)[C@@]1(O)C(=O)COP(=O)(O)O`, the result in test [1], in [3], in test [4], in test [5] and in test [7] was inactive. Moreover, the Potency entry in [2], in test [6], in test [8], in test [9], in test [10] and in test [13] was “inactive” in each case.
As for `Cc1ccc2nc(N)[nH]c(=O)c2c1Sc1ccncc1`, the molecule was classed as inactive in test [1], in [3], in test [4], in [5] and in test [7]. Besides, the Potency result in test [2], in test [6], in test [8], in test [9] and in test [14] was “inactive” in each case. Also, the Potency is 1.88 µM (active) in test [10] and 0.596 µM (active) in [12].
As for `CCCCCCCCCCCSCC(=O)O`, the molecule was classed as inactive in [1], in test [3], in [4], in test [5] and in test [7]. The Potency entry in test [2], in test [6], in [8], in [10], in test [11] and in [13] was “inactive” throughout.
Take `CC(CO)(CO)C(=O)O`: the molecule was classed as inactive in test [1], in [3], in [4], in test [5] and in test [7]. For the same molecule, the Potency result in test [2], in test [6], in test [8], in [9], in [10] and in test [12] was “inactive” in each case. Moreover, the Potency result in [13] and in [14] was “inactive” each time.
On to `COC1CCC=CO1` (stereo not given), for which the result in test [1], in test [3], in test [4], in [5] and in [7] was inactive. Besides, the Potency entry in test [2], in [6], in [8], in [9], in test [10] and in test [12] was “inactive” throughout. For the same molecule, the Potency result in [13] and in [14] was “inactive” throughout.
With `CCCCCCCCCCCC(=O)OCC(O)CO` (stereo not given), the call in [1], in test [3], in test [4], in [5] and in test [7] was inactive. In addition, the Potency result in test [2], in test [6], in [8], in test [9], in test [11] and in test [13] was “inactive” in each case. In addition, the Potency entry in [14] was “inactive”. Also, in [10], the Potency entry was “inactive and 61.1 µM (active)”.
Turning to `Nc1ccc(N=Nc2ccc(N)cc2)cc1`, the call in test [1], in [3], in test [4], in test [5] and in test [7] was inactive. The Potency entry in test [2], in test [6], in test [8], in [9], in [11] and in [13] was “inactive” in each case.
As to `CCCCCCCCCCCCCCCCCC(=O)OCC(CC)CCCC` (stereo not given), the call in test [1], in [3], in [4], in [5] and in test [7] was inactive. For the same molecule, the Potency entry in test [2], in [6], in test [8], in [9], in test [10] and in test [11] was “inactive” each time. For the same molecule, the Potency entry in test [12], in test [13] and in [14] was “inactive” each time.
Consider `COc1ccc2nc(S(=O)Cc3ncc(C)c(OC)c3C)[nH]c2c1` (stereo not given), for which the result in test [1], in test [3], in test [4], in test [5] and in test [7] was inactive. For the same molecule, the Potency entry in [2], in [6], in test [8], in [9], in [13] and in [14] was “inactive” throughout. For the same molecule, the Potency was 21.1 µM (active) and inactive in [10]; 26.6 µM (active) and inactive in [11]; 26.6 µM (active) in [12].
For the molecule `COc1ccc(CCN(C)CCCN2CCc3cc(OC)c(OC)cc3CC2=O)cc1OC`, the molecule was classed as inactive in [1], in test [3], in test [4], in [5] and in test [7]. In addition, the Potency entry in test [2], in [6], in [8], in test [9], in [11] and in test [12] was “inactive” throughout. Besides, the Potency entry in [13] and in test [14] was “inactive” each time.
For the molecule `O=C(O)CN1C(=O)c2cccc3cccc(c23)C1=O`, the call in test [1], in test [3], in test [4], in test [5] and in test [7] was inactive. Further, the Potency result in [2], in test [6], in [8], in test [9], in [10] and in [11] was “inactive” throughout. For the same molecule, the Potency entry in [13] and in test [14] was “inactive” in each case.

For the origin of these results see PubChem BioAssay (Tox21).
